The list is not random: actives were taken first. Their share in the collection is about 12%.
Sfp PPTase inh – blocks B. subtilis Sfp PPTase activity; Biochemical Sfp PPTase activity, qHTS; Potency, µM, usual class: inhibitors; actives 3.5% (n = 310,000); AID 1490;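 further: the enzyme is Sfp with the accession as filed and its product quenches rhodamine fluorescence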
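Compounds were incubated with enzyme (final 15 nM) for 15 min at room temperature before substrate addition started the reaction. Fluorescence at 525 nm excitation, 598 nm emission was recorded immediately and after 30 minutes.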
G9a inh – G9a (human) methyltransferase inhibition; Q96KQ7; G9a H3K9 monomethylation, AlphaScreen, 2 h; Potency, µM (doses to about 102 µM), most hits filed as inhibitors; actives 8.8% (n = 350,000); further: nearly all actives have a fitted effect of over 75% in size
Target sequence (Q96KQ7 913-1193 limits assumed): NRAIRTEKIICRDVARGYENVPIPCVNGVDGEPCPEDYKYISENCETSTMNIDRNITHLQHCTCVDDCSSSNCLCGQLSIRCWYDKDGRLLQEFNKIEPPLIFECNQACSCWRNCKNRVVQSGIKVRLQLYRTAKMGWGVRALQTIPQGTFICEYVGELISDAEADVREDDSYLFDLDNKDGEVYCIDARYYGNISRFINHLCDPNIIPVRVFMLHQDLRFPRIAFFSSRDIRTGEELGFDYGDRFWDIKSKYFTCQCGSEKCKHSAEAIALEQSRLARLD
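G9a (20 nM) was preincubated 15 min with compound, then reacted 2 h at room temperature with 500 nM biotin-H3K9 peptide and 20 µM SAM. Monomethyl-H3K9 detected by AlphaScreen using anti-H3K9me1 antibody.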
JMJD2A Tudor inh – blocks the human JMJD2A Tudor domain; O75164; AlphaScreen JMJD2A-Tudor / H3K4me3 peptide binding; Potency, µM (doses to about 114 µM), hits mostly inhibitors; actives 4.4% (n = 390,000); AID 504339; further: nearly all actives have a fitted effect of over 50% in size
L3MBTL1 inh – blocks human L3MBTL1 | Q9Y468 | AlphaScreen L3MBTL1–H3K9me1 peptide binding | Potency, µM (highest dose often 57.1 µM), hits mostly inhibitors | actives 0.66% (n = 230,000); further: nearly all actives have a fitted effect of over 60% in size
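First, the protein-peptide complex forms for 30 min at room temperature (L3MBTL1 50 nM, biotinylated H3K9me1 peptide 75 nM). Next, compounds are pin-transferred and incubated 30 min. Finally, AlphaScreen beads are added and read after 30 min.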
BAZ2B inh – inhibitors of human BAZ2B bromodomain | Potency, µM (series often up to 114 µM), actives largely listed as inhibitors | Q9UIF8 | actives 4.4% (n = 360,000) | AlphaScreen BAZ2B-H3K14Ac peptide displacement | AID 504333; further: nearly all actives have a fitted effect of over 60% in size
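Multi-concentration screen (max 110 uM) measuring displacement of acetylated histone H3 peptide from BAZ2B by AlphaScreen, using 50 nM protein, 50 nM peptide and 10 ug/mL streptavidin donor plus Ni-chelate acceptor beads.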
HP1b chromo inh – inhibitors of HP1-beta chromodomain binding to methylated histone tails. P83916. AlphaScreen HP1-beta / biotin-H3K9me3 peptide binding. Potency, µM (series often up to 114 µM), hits mostly inhibitors. actives 0.56% (n = 390,000). AID 540317; further: nearly all actives have a fitted effect of over 70% in size
Target sequence (P83916 whole entry, looked up): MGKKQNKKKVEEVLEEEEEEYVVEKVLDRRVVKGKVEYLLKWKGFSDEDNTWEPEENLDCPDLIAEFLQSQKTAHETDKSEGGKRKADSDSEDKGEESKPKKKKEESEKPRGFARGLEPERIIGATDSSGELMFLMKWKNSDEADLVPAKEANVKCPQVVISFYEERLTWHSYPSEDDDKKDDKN
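AlphaScreen: HP1-beta (50 nM) preformed 30 min with biotin-H3(1-18)K9me3 peptide (50 nM) in PBS pH 7.4, 0.01% Tween-20. Compound added for 30 min at RT, then streptavidin donor/nickel chelate acceptor beads (10 ug/mL) for 30 min.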
A number is an active result; [ ] = another dose, or the depositor's remark. The call rests on the fitted dose curve; in most records, active means well fitted curve in the direction sought with a large enough effect; inconclusive means small, poorly fitted or top-dose-only effect, or another doubt; inactive means no such curve, though single readings can be large; an effect the other way counts as inactive or inconclusive.

What do the screens show for `CCN(CC(=O)NCc1cccs1)C(=O)Cc1ccc(C)c(C)c1`?
JMJD2A Tudor inh: inactive; L3MBTL1 inh: inactive; HP1b chromo inh: inactive

Results for Cc1ccc2cccc(NC(=O)c3ccc(C#N)cc3F)c2n1 ?
G9a inh: inactive; JMJD2A Tudor inh: inactive; BAZ2B inh: inactive; HP1b chromo inh: inactive

How did CCCCN(C(=O)CCCc1nc2ccccc2s1)c1c(N)n(CC(C)C)c(=O)[nH]c1=O do in these assays?
G9a inh: inactive[12.7 µM]; JMJD2A Tudor inh: inactive; L3MBTL1 inh: inactive; BAZ2B inh: inactive; HP1b chromo inh: inactive

How did COc1ccc(CCNC(=O)c2nnn(CC(=O)Nc3cccc(F)c3)c2N)cc1OC do in these assays?
Sfp PPTase inh: inactive; G9a inh: 45µM; JMJD2A Tudor inh: inconclusive; L3MBTL1 inh: inactive; BAZ2B inh: 50µM; HP1b chromo inh: inactive

Results for Clc1ncnc2scc(-c3ccc(Br)cc3)c12 ?
Sfp PPTase inh: inactive; G9a inh: inactive; JMJD2A Tudor inh: inactive; L3MBTL1 inh: inactive; BAZ2B inh: inactive; HP1b chromo inh: inactive

How did N=c1ccn2c(n1)O[C@H]1[C@@H](O)[C@@H](CO)O[C@H]12 do in these assays?
G9a inh: inactive[12.7 µM]

How did COc1ccc(CNCC(=O)Nc2sccc2C#N)cc1 do in these assays?
Sfp PPTase inh: inconclusive; G9a inh: 28µM; JMJD2A Tudor inh: inactive[11.4 µM]; L3MBTL1 inh: inactive; BAZ2B inh: 50µM; HP1b chromo inh: inactive

How did CC1CCc2cc(F)ccc2N1C(=O)c1cccnc1 (stereo not drawn) do in these assays?
Sfp PPTase inh: inactive; JMJD2A Tudor inh: inactive; L3MBTL1 inh: inactive; BAZ2B inh: inactive; HP1b chromo inh: inactive

Results for Oc1ccc(Cl)cc1CNc1cccc2cccnc12 ?
Sfp PPTase inh: inactive; G9a inh: inactive; JMJD2A Tudor inh: inconclusive; L3MBTL1 inh: inactive; BAZ2B inh: inconclusive; HP1b chromo inh: inactive

How did O=C(Cc1nc2ccccc2[nH]1)c1ccc(Br)cc1 do in these assays?
Sfp PPTase inh: inactive; G9a inh: 45µM; JMJD2A Tudor inh: inactive; L3MBTL1 inh: inactive; BAZ2B inh: inactive; HP1b chromo inh: inactive

Results for COC(=O)[C@@H]1OC(c2ccccc2)O[C@H]1C(=O)OC ?
Sfp PPTase inh: inactive

How did COCCNC(=O)/C(C#N)=C/c1cccc(/C=C(\C#N)C(=O)NCCOC)c1 do in these assays?
Sfp PPTase inh: 20µM; G9a inh: inactive; JMJD2A Tudor inh: inactive; L3MBTL1 inh: inactive; BAZ2B inh: inactive; HP1b chromo inh: inactive

How did CCc1c(C)sc(NC(=S)N2CCN(C(=O)C3CCCO3)CC2)c1C(=O)OC (stereo not drawn) do in these assays?
Sfp PPTase inh: inactive; G9a inh: 50.1µM; JMJD2A Tudor inh: inconclusive; BAZ2B inh: inconclusive; HP1b chromo inh: inconclusive

What do the screens show for `CN(C)CCCN(C(=O)c1ccc(S(=O)(=O)N(C)C2CCCCC2)cc1)c1nc2ccc(Br)cc2s1`?
Sfp PPTase inh: 39.8µM; JMJD2A Tudor inh: 35.5µM; BAZ2B inh: inconclusive; HP1b chromo inh: inactive

What do the screens show for `CCN(CC)c1ccc(Nc2nc(N3CCOCC3)c3ccccc3n2)cc1`?
Sfp PPTase inh: inconclusive; G9a inh: 2.24µM; JMJD2A Tudor inh: 17.8µM; BAZ2B inh: 17.8µM; HP1b chromo inh: inactive

What do the screens show for `Cn1nnc(NC(=S)NC(=O)c2cc(Cl)ccc2Cl)n1`?
Sfp PPTase inh: 50.1µM; G9a inh: 3.55µM; JMJD2A Tudor inh: inactive; BAZ2B inh: inconclusive; HP1b chromo inh: inactive

What do the screens show for `C/C(=N\NC(=O)c1cc(C)nc2ccccc12)c1cccc(Cl)c1`?
Sfp PPTase inh: inactive; G9a inh: inactive; JMJD2A Tudor inh: inactive; BAZ2B inh: inactive; HP1b chromo inh: inactive

Results for Cc1cnc2c(c1SCC(=O)NCc1ccc(F)cc1)c(=O)n(C)c(=O)n2C ?
G9a inh: inactive; JMJD2A Tudor inh: inactive; BAZ2B inh: inactive; HP1b chromo inh: inactive

What do the screens show for `CC1Cc2cc(/C(O)=C3/C(=O)C(=O)N(CCCn4ccnc4)C3c3cccc([N+](=O)[O-])c3)ccc2O1` (stereo not drawn)?
Sfp PPTase inh: inactive; G9a inh: 50µM; JMJD2A Tudor inh: inactive; BAZ2B inh: inconclusive; HP1b chromo inh: inactive

How did CCNc1nc(NCC)n2c(SCC(=O)Nc3ccc(NC(C)=O)cc3)nnc2n1 do in these assays?
G9a inh: 50µM; JMJD2A Tudor inh: inactive; L3MBTL1 inh: inactive; BAZ2B inh: 50µM; HP1b chromo inh: inactive

What do the screens show for `C#CCOCCOCCOCCNc1nc(N2CCN(C(=O)[C@H](CCC(=O)O)n3cc(C(N)CC(C)C)nn3)CC2)nc(N2CCN(C(=O)[C@H](CCC(=O)O)n3cc(C(N)CC(C)C)nn3)CC2)n1` (stereo partly drawn)?
Sfp PPTase inh: inactive; G9a inh: inactive[12.7 µM]; JMJD2A Tudor inh: 79µM; L3MBTL1 inh: inactive; BAZ2B inh: 79µM; HP1b chromo inh: inactive

How did CC(C)(C)C(=O)COC(=O)C1=NN(c2ccccc2)C(=O)CC1 do in these assays?
Sfp PPTase inh: inactive; G9a inh: inactive[2.33 µM]; JMJD2A Tudor inh: inactive; BAZ2B inh: inactive; HP1b chromo inh: inactive

How did CC(C)OC(=O)c1ccc(Cn2nnc3sc4c(c3c2=O)CCCC4)cc1 do in these assays?
G9a inh: inactive; JMJD2A Tudor inh: inactive; BAZ2B inh: inactive; HP1b chromo inh: inactive

How did O=c1oc2cc([N+](=O)[O-])ccc2nc1/C=C(\O)c1cccc(Br)c1 do in these assays?
Sfp PPTase inh: inactive; G9a inh: 20µM; JMJD2A Tudor inh: inconclusive; BAZ2B inh: inconclusive; HP1b chromo inh: inactive

Results for Oc1[nH]c2ccccc2c1C1=NCCCC1 ?
Sfp PPTase inh: inactive; G9a inh: inconclusive; JMJD2A Tudor inh: inconclusive; L3MBTL1 inh: inactive; BAZ2B inh: 50µM; HP1b chromo inh: inactive

How did CC1CCCC(C)N1/N=C/C=C/c1ccccc1[N+](=O)[O-] (stereo not drawn) do in these assays?
Sfp PPTase inh: inactive; G9a inh: 31.6µM; JMJD2A Tudor inh: 39.8µM; L3MBTL1 inh: inconclusive; BAZ2B inh: 22.4µM; HP1b chromo inh: 28.2µM

Results for CN1CCCN(C(=O)c2cccc(Br)c2)CC1 ?
Sfp PPTase inh: inactive; JMJD2A Tudor inh: inactive; L3MBTL1 inh: inactive; BAZ2B inh: inactive; HP1b chromo inh: inactive

What do the screens show for `O=C(COC(=O)c1ccc2c(c1)OCCO2)NC1CCCCC1`?
G9a inh: inactive[12.7 µM]; JMJD2A Tudor inh: inactive; L3MBTL1 inh: inactive; BAZ2B inh: inactive; HP1b chromo inh: inactive

What do the screens show for `Cc1ccc2cc(CN(CCO)Cc3nnnn3Cc3ccc(F)cc3)c(=O)[nH]c2c1`?
Sfp PPTase inh: inactive; G9a inh: 32µM; JMJD2A Tudor inh: inactive; L3MBTL1 inh: inactive; BAZ2B inh: inactive; HP1b chromo inh: inactive

Results for CCC1CCCCN1CCCNC(=O)CC1Oc2ccccc2NC1=O (stereo not drawn) ?
Sfp PPTase inh: inactive; G9a inh: inactive; JMJD2A Tudor inh: inactive; BAZ2B inh: inactive; HP1b chromo inh: inactive

How did C/C(=N\Nc1nc2c(s1)CCCC2)c1ccccc1 do in these assays?
Sfp PPTase inh: inconclusive; G9a inh: inconclusive; JMJD2A Tudor inh: inconclusive; BAZ2B inh: 45µM; HP1b chromo inh: inconclusive

From PubChem BioAssay
